AmpC inh detg: inhibitors of E. coli AmpC beta-lactamase with detergent | AmpC hydrolysis of nitrocefin, absorbance 480 nm, 0.01% Triton | 370,000 tested, 0.041% active | P00811 | AID 485294 | Potency, µM (titrated, usually from 114 µM), most hits filed as inhibitors; note: nearly all actives have a fitted effect of over 25% in size
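AmpC (5.3 nM in the dispensed reagent) in 20 mM phosphate pH 7.0 with 0.01% (detergent screen) or 0.0001% Triton X-100 was preincubated with compounds for 15 min at room temperature. Nitrocefin was then added from an 800 uM solution, and hydrolysis was followed at 480 nm.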
AmpC no deterg: inhibitors of E. coli AmpC beta-lactamase without detergent; AmpC nitrocefin hydrolysis, absorbance 480 nm, 0.0001% Triton; Potency, µM (series often up to 57.1 µM), most hits filed as inhibitors; AID 485341; 330,000 tested, 0.52% active; note: nearly all actives have a fitted effect of over 20% in size
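AmpC (5.3 nM in the dispensed reagent) in 20 mM phosphate pH 7.0 with 0.01% (detergent screen) or 0.0001% Triton X-100 was preincubated with compounds for 15 min at room temperature. Nitrocefin was then added from an 800 uM solution, and hydrolysis was followed at 480 nm.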
Giardia FBPA inh: blocks Giardia fructose-bisphosphate aldolase activity. Potency, µM (highest dose often 59.6 µM), usual class: inhibitors. purified Giardia FBPA. AID 2451. 290,000 tested, 0.71% active; note: nearly all actives have a fitted effect of over 55% in size
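40 nM FBPA preincubated 10 min at RT with compound (up to 57.5 uM final), then substrate plus GAPDH/TPI/NAD/arsenate coupling and diaphorase/resazurin added. Fluorescence read after 20 min at RT, 525/598 nm.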
AMA1 RON2 block: disrupts binding of P. falciparum AMA1 to RON2. Potency, µM (titrated, usually from 58.2 µM), actives largely listed as inhibitors. AID 720542. 360,000 tested, 0.2% active. AlphaScreen AMA1-biotinylated RON2 peptide binding; note: nearly all actives have a fitted effect of over 45% in size
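AMA1 (3D7) with his tag at 25 nM final met compounds first, then biotinylated RON2 peptide at 25 nM; detection used donor plus acceptor beads, 10 µg/mL apiece, read by AlphaScreen after 30 min at room temperature.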
LmPK inh: LmPK (Leishmania mexicana) enzyme inhibition. purified LmPK, Kinase-Glo ATP luminescence, 1 h. 290,000 tested, 0.37% active. Q27686. Potency, µM (top dose mostly 57.5 µM), actives largely listed as inhibitors
Target sequence (Q27686 whole entry, looked up): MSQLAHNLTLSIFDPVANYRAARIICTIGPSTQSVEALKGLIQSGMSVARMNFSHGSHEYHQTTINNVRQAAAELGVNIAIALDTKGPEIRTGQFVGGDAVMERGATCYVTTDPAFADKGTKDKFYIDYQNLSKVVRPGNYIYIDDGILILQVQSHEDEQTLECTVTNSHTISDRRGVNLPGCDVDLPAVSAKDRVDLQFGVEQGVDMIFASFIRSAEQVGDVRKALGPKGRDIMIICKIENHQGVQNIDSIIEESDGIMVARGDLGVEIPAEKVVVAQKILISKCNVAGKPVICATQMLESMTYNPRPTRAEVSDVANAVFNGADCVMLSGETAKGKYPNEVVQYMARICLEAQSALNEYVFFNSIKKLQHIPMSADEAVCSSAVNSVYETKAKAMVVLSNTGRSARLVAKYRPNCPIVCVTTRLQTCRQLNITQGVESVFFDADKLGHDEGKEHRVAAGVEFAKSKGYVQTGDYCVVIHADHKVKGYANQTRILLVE
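qHTS format; LmPK 0.1 nM; substrates PEP 0.5 mM and ADP 0.1 mM. One-hour room-temperature incubation, then coupled luciferase luminescence; 0.5 nM enzyme wells mark activation.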
Hits are given with their value; n = inactive; u = inconclusive; x = no result given; ! = not active in a repeat; [ ] = dose if it differs, or a comment. The list is not random: actives were taken first. Their share in the collection is about 1.3%. Calls come from the whole dose curve; as a rule, active = well fitted curve in the direction sought with a large enough effect; inconclusive = small, poorly fitted or top-dose-only effect, or another doubt; inactive = no such curve, though single readings can be large; an effect the other way counts as inactive or inconclusive.

SMILES	AmpC inh detg	AmpC no deterg	Giardia FBPA inh	AMA1 RON2 block	LmPK inh
CCN(CC)C(=O)CSC(Nc1ccc(F)cc1)=C(C#N)C#N	n	14.1µM	n	n	n
CCCn1nc(C(=O)Nc2cc(S(=O)(=O)Nc3ccc(OC)cc3)ccc2O)c2ccccc2c1=O	x	1.58µM	x	n	x
COC(=O)c1ccccc1NC1=C/C(=N\S(=O)(=O)c2cccs2)c2ccccc2C1=O	n	n	u	3.16µM	17.8µM
COc1ccc(N=C2NC(=O)/C(=C\c3ccco3)S2)cc1	n	n	n	n	n
CCCCNC(=O)COC(=O)c1c2c(nc3ccccc13)/C(=C/c1cccs1)CC2	n	25.1µM	n	n	n
S=c1[nH]nc(COc2ccccc2)n1/N=C/C=C/c1ccccc1	n	n	n	n[2.32 µM]	n
CCc1cc2ccccc2nc1SCC(=O)Nc1cc(OC)c(OC)cc1C(=O)O	n	8.9µM	u	n	n
C[n+]1cc2c3c(ccc2c2ccc4cc5c(cc4c21)OCO5)OCO3	x	x	6.29µM!	x	x
S=c1[nH]nc(Cc2cccs2)n1-c1ccccc1	n	n	x	n	u
CCc1cccc(NC(=O)c2ccc3c(=O)n4nc(Nc5ccccc5OC)sc4nc3c2)c1	n	x	x	x	x
Cc1nn(-c2ccccc2)c(C)c1/C=N/n1c(-c2ccc(Cl)cc2)n[nH]c1=S	n	n	n	n[2.32 µM]	n
C/C(Cl)=C/CC1(CN2CCCC2=O)C(=O)NC(=O)NC1=O	28.2µM	n	n	n	n
CN(C1=C(N2CCOCC2)C(=O)c2ccccc2C1=O)c1ccccc1	n	n	u	15.8µM	n
C[C@@H]1CN([C@H](C)CO)S(=O)(=O)c2ccc(C#CC3CCCC3)cc2O[C@H]1CN(C)C(=O)Cc1ccccc1	x	x	x	n	x
Nc1cccc(-c2nc3ccccc3[nH]2)c1	n	n	n	n	u
COc1ccc(NC(=O)Cn2c(=O)n(Cc3ccccc3Cl)c(=O)c3cc(OC)c(OC)cc32)cc1OC	n	x	x	x	x
Cn1c(Oc2ccccc2NCc2cc(Br)ccc2O)cc(=O)n(C)c1=O	u	22µM	n	n	n
CN(C)c1ccc(C(=S)N2CCN(c3ccc([N+](=O)[O-])cc3)CC2)cc1	n	n	7.9µM	n	n
CCOC(=O)c1cccc(NC2c3ccccc3C(=O)N2Cc2ccco2)c1 (configuration not stated)	u	0.891µM	n	n	n
COC(=O)c1cccnc1N1CCN(c2ccccc2F)CC1	n	0.159µM	n	n	n
Cc1[nH]n(-c2ccccc2)c(=O)c1/C=N/N(C)c1ccccc1	n	n	n	n	n
Cc1cccc(S(=O)(=O)NC(=O)C2(C)CCN2C(=O)Cc2cc(F)ccc2F)c1 (configuration not stated)	x	x	x	40µM	x
CC(=O)c1cccc(NC2c3ccccc3C(=O)N2Cc2ccco2)c1 (configuration not stated)	n	n	n	n	n
Oc1cccc(/C=N/Nc2nn3cnnc3c3ccccc23)c1	n	n	n	n	14.1µM
CCc1cccc(NC(=O)CN2C(=O)COc3ccc(S(=O)(=O)N4CCC(C)CC4)cc32)c1	n	x	x	x	x
SMILES	AmpC inh detg	AmpC no deterg	Giardia FBPA inh	AMA1 RON2 block	LmPK inh
CCOc1ccc(S(=O)(=O)N2CCC(C(=O)NC3CC3)CC2)cc1C	n	n	n	n	n
Cc1ccc(N2CC(NC(=O)c3cccc(Cl)c3)CC2=O)cc1C (configuration not stated)	n	x	x	x	x
COc1ccc(N2CSC3=C(C#N)C(c4ccc(OC)c(OC)c4)CC(=O)N3C2)c(OC)c1 (configuration not stated)	u	n	1.41µM	n	n
O=C(NCCc1ccc(Cl)cc1)c1nnc(Cc2ccc(F)cc2)o1	n	x	x	x	x
Cc1cccc(C(=O)NCCc2csc(C)n2)c1	n	3.5µM	n	n	n
CC(C)N(C(=O)COC(=O)c1ccc(O)cc1)C(C)C	n	4µM	n	n	n
C[N+](C)(C)CC#CCN1CCCC1=O	x	x	n	n	x
O=C(CC1S/C(=N/N=C/c2c[nH]c3ccc(OCc4ccccc4)cc23)NC1=O)Nc1ccccc1 (configuration not stated)	u	5µM	n	n[2.32 µM]	n
CC1(Oc2ccccc2)CCN(Cc2ccc(-c3ccccn3)cc2)C1 (configuration not stated)	x	x	x	n	x
Cc1ccc(C2=NC3(CCCCC3)NC2=S)cc1	n	n	n	n	n
O=C(N/N=C/c1cc(Br)cs1)c1c[nH]c2ccccc12	n	n	n	n	n
Fc1ccc(N2CCN(C3=Nc4cccc5cccc3c45)CC2)cc1	u	n[11.4 µM]	n	22µM	n
Oc1ccc2ccccc2c1C=NC12CN3CCN(CN(C3)C1)C2	n	n	14.1µM	n	n
Cc1cccc(NC(=O)C(C)OC(=O)CNC(=O)C2CCCCC2)c1 (configuration not stated)	x	x	x	n	x
CCC1=NN2C(=N)/C(=C\c3cccn3-c3ccc(C)c(C)c3)C(=O)N=C2S1	u	n	n	n	n
O=c1cc(NS(=O)(=O)c2ccccc2)nc(SCc2ccc(Cl)cc2)[nH]1	n	n	n	n	n
CC(=O)Nc1ccc(C(=O)OCC(=O)N2CCC(Cc3ccccc3)CC2)cc1	n	n	x	n	x
COc1cccc(CNC(=O)C(=O)NCC(c2ccco2)S(=O)(=O)c2cccs2)c1 (configuration not stated)	n	x	x	x	x
COc1cc(NS(=O)(=O)c2ccc(C)cc2)c2ncccc2c1	n	n	u	n	n
N#CCSc1ccc(-c2nc3ccccc3[nH]2)cn1	n	n	n	n	25.1µM
NS(=O)(=O)c1ccc(NC(=O)NC2CCCCC2)cc1	n	n	n	n	n
CN(C)c1ccc(C(=S)Nc2ccccc2)cc1	n	n	n	n	n
COC(=O)N=Nc1c(O)[nH]c2ccc(Br)cc12	n	n	n	n	n
CCc1nnc(NC(=O)CN2CCN(c3cccc(OC)c3)CC2)s1	n	n	n	n	n
CC(=O)c1cccc(NC(=O)C2CCN(C(=O)c3cccs3)CC2)c1	n	n	n	n	n
SMILES	AmpC inh detg	AmpC no deterg	Giardia FBPA inh	AMA1 RON2 block	LmPK inh
CCOc1ccc(N(CC(=O)Nc2cccc(OC)c2)S(=O)(=O)c2c(C)noc2C)cc1	u	17.8µM	n	n	n
CN(Cc1ccccc1)c1cc2c(c3c1ccn3C)C1CCC2O1 (configuration not stated)	x	x	x	14µM	x
Cc1c2oc3c(C)ccc(C(=O)N[C@@H]4C(=O)N[C@@H](C(C)C)C(=O)N5CCC[C@@H]5C(=O)N(C)CC(=O)N(C)[C@@H](C(C)C)C(=O)O[C@H]4C)c3nc-2c(C(=O)N[C@@H]2C(=O)N[C@@H](C(C)C)C(=O)N3CCC[C@@H]3C(=O)N(C)CC(=O)N(C)[C@@H](C(C)C)C(=O)O[C@H]2C)c(N)c1=O	x	x	n	x	x
CC1(C(=O)NCC2CCOCC2)Cc2c(-c3cccc(C(F)(F)F)c3)ccnc2O1 (configuration not stated)	x	x	x	n	x
Oc1[nH]c2ccc(Br)cc2c1N=NC(=S)N1CCOCC1	n	n	u	n	22µM
CC1(C)C(/C=C/C=C/C=C/C=C2\N(CCCCS(=O)(=O)O)c3ccc4ccccc4c3C2(C)C)=[N+](CCCCS(=O)(=O)[O-])c2ccc3ccccc3c21	x	x	x	8.9µM	x
